Measurements reported in PubChem BioAssay (NCI).
The panel holds about 83,000 compounds, 20% with a hit somewhere; the sample as a whole holds those more often.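 A percent growth of 40 corresponds to 60% growth inhibition; 0 means no net growth; -100 means all cells died. Active threshold: below 10.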 Values without a mark were called inactive. The source made the active and inactive calls.

Legend:
Assay in all cases: NCI-60 one-dose screen, 48 h (100 = growth as untreated, 0 = no growth, -100 = all killed)
Settings in all cases: 10 µM unless noted
[1] = tested on: NCI-H23 lung
[2] = tested on: NCI-H226 lung
[3] = tested on: NCI-H322M lung
[4] = tested on: HOP-62 NSCLC
[5] = tested on: NCI-H460 lung
[6] = tested on: NCI-H522 lung
[7] = tested on: A549/ATCC NSCLC
[8] = tested on: 786-0 renal
[9] = tested on: HOP-92 NSCLC
[10] = tested on: COLO 205 colon

Row | Compound | growth [1] | growth [2] | growth [3] | growth [4] | growth [5] | growth [6] [%] | growth [7] | growth [8] | growth [9] | growth [10]
1 | O=C(CCCCCCN1CC(=O)N2[C@@H](c3cc(F)cc(F)c3)c3[nH]c4ccccc4c3C[C@H]2C1=O)NO | 77.4% | 98.1% | 75.1% | 63.4% | 64.4% | 41.2 | 90.5% | 90.9% |  | 
2 | Cc1ccc(-c2csc(N/N=C/c3nc4ccccc4n3C3CC3)n2)cc1 | 82.9% | 64.2% | 91.5% | 74.9% | 84.4% |  | 41.1% | 108% | 92.8% | 
3 | COc1cc(/C=N/n2cnc3oc(-c4ccccc4)cc3c2=N)cc(CN2CCOCC2)c1O | 73% | 62.4% | 97.5% | 74.2% | 89.8% |  | 80.1% | 45.6% | 63.3% | 
4 | O=C(COc1ccc(C2SCC(=O)N2c2ccccc2)cc1)c1ccccc1 (stereo not given) | 94% | 90% | 103% | 95.6% | 102% |  | 93.8% | 102% | 86.8% | 111%
5 | COc1cc(C(=O)C[n+]2ccc3ccccc3c2)cc(OC)c1OC | 96.6% | 95.9% | 98.3% | 97.3% | 101% |  | 105% | 102% | 80% | 103%
6 | COc1ccc(C(=O)n2cc(C=O)c3ccccc32)cc1 | 101% | 96.7% | 95.2% | 124% | 110% |  | 98.6% | 102% | 83.1% | 
7 | CC(=O)Nc1ccc(C)c(Nc2cc(-c3ccc(-n4cccn4)cc3)[nH]n2)c1 | 67% | 57.9% | 83.8% | 51.7% | 27.6% |  | 60.2% | 74.9% | 113% | 67.1%
8 | CCOC(=O)c1c(NCC(=O)Nc2ccc(Br)cc2)sc2c1CCCC2 | 26.3% | 40.7% | 85.6% | 69.2% | 68.9% |  | 73.2% | 21.2% | 67.7% | 33.3%
9 | Oc1ccc(CSc2nnc(-c3ccc(Br)cc3)o2)c2cccnc12 | 38.3% | 61.5% | 35.7% | 21.9% | 10.8% |  | 29.8% | 39.9% | 5.88% (active) | 100%
10 | Cc1nn(-c2ccccc2)cc1/C=N/Nc1nc(Nc2ccccc2)nc(Nc2ccc(S(N)(=O)=O)cc2)n1 | -14.9% (active) | -59.2% (active) | 9.11% (active) | 9.43% (active) | -35.9% (active) |  | -28.7% (active) | -47.6% (active) | -13% (active) | -22% (active)
11 | IP(CCCCCCCCCCSc1n(Cc2ccc3ccccc3c2)c(-c2ccccc2)c(-c2ccccc2)[n+]1Cc1ccc2ccccc2c1)(c1ccccc1)(c1ccccc1)c1ccccc1 | -66.2% (active) | -55.2% (active) | -68.4% (active) | -59.1% (active) | -63.4% (active) |  | -55% (active) | -56.2% (active) | -77.8% (active) | -55.2% (active)
12 | CC(=O)Nc1nc2c(s1)C1=CC[C@H]3[C@@H]4CC[C@H](C(C)=O)[C@@]4(C)CC[C@@H]3[C@@]1(C)CC2 | 81.2% | 94.8% | 77.1% | 62.8% | 64.4% |  |  | 25% | 105% | 57%
13 | COc1ccc([C@H]2[C@H](O)C(=O)N2c2cc(OC)c(OC)c(OC)c2)cc1Cl | 29.9% | 21.6% | 49.1% | 23.1% | 1.57% (active) |  | 19.1% | 22.1% | -6.45% (active) | -79.3% (active)
14 | COc1ccc(NS(=O)(=O)c2ccc(-c3cnc(C4CC4)o3)cc2)cc1Cl | 37.3% | 35.5% | 52.2% | 30.2% | 18.3% | 33.2 |  | 46.7% | 55.4% | 12.4%
15 | COc1ccc(OC)c(NC2=C(Cl)C(=O)C(C)=C(C)C2=O)c1 | 85.8% | 84.2% | 103% | 92.1% | 98.4% |  | 101% | 102% | 96.6% | 107%
16 | Nc1n[nH]c2cccc(C#Cc3cccc(NC(=O)c4cccc(OC(F)(F)F)c4)c3)c12 | 35.1% | 46.8% | 77.3% | 59.4% | 58.1% |  | 71.4% | 65.3% | -9.3% (active) | 49%
17 | O=C(COc1ccc(C2SCC(=O)N2c2ccc(F)cc2)cc1)c1ccccc1 (stereo not given) | 95.6% | 91.7% | 98.3% | 95.5% | 108% |  | 87.9% | 102% | 76.7% | 112%
18 | O=C(O)c1ccc(-n2cc(CNc3ccc(Cl)cc3)c(-c3ccc(F)cc3)n2)cc1 | 104% | 103% | 95.5% | 95.8% | 98.4% |  | 85.4% | 101% | 117% | 119%
19 | C/C(=C(/C)C1CC1CCN(C(=O)c1ccccn1)S(=O)(=O)c1ccc(C)cc1)C1CCCCC1 (stereo not given) | 84.2% | 97% | 105% | 102% | 100% |  | 97% | 95.5% | 104% | 108%
20 | CNC(=O)c1cc(N2CCc3cc(NC(=O)Nc4ccc(Cl)c(Cl)c4)ccc32)ccn1 | 95.9% | 95.9% | 98.6% | 87% | 82.5% |  | 76.3% | 67.2% | 88.9% | 77.3%
